Luciferase inh – blocks Photinus pyralis firefly luciferase activity; Potency, µM (highest dose often 57.1 µM), usual class: inhibitors; P08659; purified firefly luciferase, luminescence, 8 min; AID 411; 72,000 tested, 2.2% active; active means well fitted inhibition curve with a large enough effect; inconclusive means small, poorly fitted or top-dose-only effect; further: nearly all actives have a fitted effect of over 40% in size
Target sequence (P08659 whole entry, looked up): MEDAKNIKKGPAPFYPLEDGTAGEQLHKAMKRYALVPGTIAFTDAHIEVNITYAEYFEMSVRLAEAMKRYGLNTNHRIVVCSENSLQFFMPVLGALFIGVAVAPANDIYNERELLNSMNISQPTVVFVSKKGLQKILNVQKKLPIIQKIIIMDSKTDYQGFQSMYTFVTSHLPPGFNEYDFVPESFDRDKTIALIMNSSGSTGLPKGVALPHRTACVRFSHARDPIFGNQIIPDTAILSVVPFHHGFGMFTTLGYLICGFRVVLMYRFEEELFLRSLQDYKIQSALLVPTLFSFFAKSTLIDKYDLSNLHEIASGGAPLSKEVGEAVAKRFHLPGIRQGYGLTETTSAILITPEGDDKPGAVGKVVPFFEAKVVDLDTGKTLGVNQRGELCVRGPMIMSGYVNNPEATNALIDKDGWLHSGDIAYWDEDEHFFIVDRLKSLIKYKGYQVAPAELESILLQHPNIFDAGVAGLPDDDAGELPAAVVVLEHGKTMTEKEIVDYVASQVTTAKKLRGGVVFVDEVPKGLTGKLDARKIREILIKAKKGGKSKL
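Here, luciferase activity is measured as luminescence following an 8 min room-temperature reaction at 10 uM ATP, pH 7.2. Every library sample is titrated.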
PK Bst – pyruvate kinase (B. stearothermophilus) modulation. 51,000 tested, 1.2% active. purified pyruvate kinase, luminescence ATP production; ribose 5-phosphate activator present at AC10. Potency, µM. AID 361; in the data active means potency below about 11 µM; inconclusive means mostly about 12 µM to 25 µM;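 the screen sought inhibitors and activators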
Large screens that a line does not name were inactive; ! = not active in a repeat. In the library only some 2.5% were active in any assay of this set; here they are far more common.

O=C(NC1=NCCS1)Nc1ccccc1	Luciferase inh 16µM
CCC(=O)Nc1ccc(NC(=O)c2cc3ccccc3o2)cc1	none (no result: PK Bst)
CN1CCN(c2ccc(C(=O)c3ccc(F)cc3)cc2)CC1	Luciferase inh 25µM (no result: PK Bst)
COC(=O)Cn1ncc2c(C)n(Cc3ccccc3)c(C)c2c1=O	Luciferase inh 20µM (no result: PK Bst)
COc1ccc(S(=O)(=O)N(CC(=O)N2CCN(C)CC2)C2CCCCC2)cc1OC	none
O=C(Nc1cccc2ncccc12)c1cc2ccccc2o1	none
CCOCCOC(=O)C1=C(C)N(C)C(=O)NC1c1cc(Cl)c(O)c(OCC)c1 (centres undefined)	none
Cc1c(C(=O)NCc2cccs2)oc2ccccc12	none
c1ccc(-c2onc3cc4c(cc23)OCCO4)cc1	Luciferase inh 13µM (no result: PK Bst)
COc1ccc(NC(=O)CN2c3cccc4cccc(c34)S2(=O)=O)cc1	PK Bst 1.4
Cc1cnc(CNc2ncnc3ccc(-c4ccccc4Cl)cc23)cn1	none (no result: PK Bst)
CCN(CC)CCNc1ccnc2cc(Cl)ccc12	none
COc1ccc(OC)c(NC(=O)CN2C(=O)c3ccccc3S2(=O)=O)c1	none (no result: PK Bst)
Cc1cc(C(=O)NC2=NCCS2)cs1	Luciferase inh 16µM (no result: PK Bst)
O=C(c1cc(=O)c2ccccc2o1)N1CCCc2ccccc21	none
COc1ccc(-c2nnc(Nc3nc4c(OC)cccc4s3)o2)cc1	Luciferase inh 10µM
O=c1c2c3nc4ccccc4nc3n(CCN3CCOCC3)c2ncn1CCN1CCOCC1	none
COc1ccc(-c2nnc(Nc3nc4c(OC)cccc4s3)o2)c(OC)c1	Luciferase inh 13µM
O=C(c1ccccc1)c1ccc(N2CCCC2)cc1	Luciferase inh 13µM (no result: PK Bst)
O=C(c1ccccc1)c1ccc(N2CCNCC2)cc1	none
COc1ccc(S(=O)(=O)N2CCCC(C(=O)NCc3ccncc3)C2)cc1 (centres undefined)	none
COc1ccc(-c2ccc(SCC(=O)Nc3cc(C)on3)nn2)cc1OC	Luciferase inh 13µM
O=C(NC1=NCCS1)c1cc2ccccc2o1	Luciferase inh 5µM (no result: PK Bst)
CC(=O)NC1C2CN3CCN(C2)CC1(Cc1ccccc1)C3 (centres undefined)	none
CCCCNc1ncnc2c1cnn2-c1ccc(Cl)cc1	Luciferase inh 10µM (no result: PK Bst)
CC(Sc1nnc(-c2cc3ccccc3o2)n1-c1ccccc1)C(=O)O (centres undefined)	none
COCC(C)Nc1ncnc2c1cnn2-c1ccc(Cl)cc1 (centres undefined)	Luciferase inh 7.9µM, PK Bst 11
O=C(COC(=O)CCN1C(=O)c2ccccc2C1=O)Nc1ccc(S(=O)(=O)N2CCCC2)cc1	none
N#Cc1c(/N=C/c2ccco2)sc2c1CCCCC2	Luciferase inh 0.79µM, PK Bst 0.52
CCCCNc1ncnc2c1cnn2-c1ccc(C)cc1C	none (no result: PK Bst)
COc1cccc2sc(NC(=O)c3ccc(S(=O)(=O)N4CCOCC4)cc3)nc12	none
COC(=O)c1cc(-c2ccc(OC)c(OC)c2)n[nH]1	none (no result: PK Bst)
Oc1ccccc1-c1cc(-c2ccc3c(c2)OCCO3)n[nH]1	Luciferase inh 3.2µM, PK Bst 1.9
COc1ccc(OCC(=O)Nc2ccc3c(c2)nc(CCN2CCOCC2)n3C)cc1	Luciferase inh 25µM
CC1(c2ccc3noc(-c4ccc(Cl)cc4)c3c2)OCCO1	PK Bst inconclusive
CC(C)(O)c1cc(=O)sc2nc3ccccc3n12	Luciferase inh 25µM
CC(C)=CC(=O)Nc1nnc(-c2cccnc2)s1	none
O=C(CSc1nnc(Cc2cccs2)n1Cc1ccco1)Nc1ccc(Cl)cc1Cl	none
O=C(NC1=NCCS1)c1ccncc1	none
O=C(CSc1nc2c(sc3ccccc32)c(=O)n1Cc1ccco1)NCC1CCCO1 (centres undefined)	none
COc1ccc(-c2cc(-c3ccccc3O)[nH]n2)cc1OC	Luciferase inh 4µM (no result: PK Bst)
Cn1c(CCN2CCOCC2)nc2cc(NC(=O)COc3ccc(Cl)cc3)ccc21	none
Cc1nnc(SCC(=O)N2c3ccccc3CC2C)s1 (centres undefined)	none
COc1ccc(-c2ccc(-c3nnc(-c4cc(OC)ccc4OC)o3)cc2)cc1	none
CCN(CCNC(=O)CCCn1nc(C)n2c(cc3sccc32)c1=O)c1ccccc1	none (no result: PK Bst)
Nc1nnc2c(n1)CCCC2	none
Fc1cccc2sc(Nc3nnc(-c4ccccc4)o3)nc12	Luciferase inh 13µM
COc1ccc2cnn(Cc3ccccc3)c(=O)c2c1OC	PK Bst inconclusive
c1ccc2nc3c(nc2c1)sc1nc2ccccc2n13	PK Bst inconclusive
Cc1cc(C)nc(N(C#N)CC(=O)N2CCC(C(N)=O)CC2)n1	Luciferase inh 7.9µM, PK Bst inconclusive
O=C(O)CCC(=O)N1CCN(c2ccc(C(=O)c3ccc(F)cc3)cc2)CC1	none
O=C(Nc1ccc(N2CCCC2=O)cc1)c1cccc(F)c1	none (no result: PK Bst)
Cc1c(NC(=O)CN2c3cccc4cccc(c34)S2(=O)=O)c(=O)n(-c2ccccc2)n1C	PK Bst 11
COCCNc1ncnc2c1cnn2Cc1ccc(Cl)cc1	none
Cc1ccc(-c2cc(-c3cccc(F)c3)n[nH]2)c(O)c1	Luciferase inh 13µM, PK Bst 11
COc1cccc(-c2noc(N)c2C#N)c1	none
CCCCNc1ncnc2c1cnn2-c1ccccc1	Luciferase inh 13µM (no result: PK Bst)
Cc1c(NC(=O)CN2C(=O)c3ccccc3S2(=O)=O)c(=O)n(-c2ccccc2)n1C	none
COc1ccc(O)c(-c2cc(-c3cccc(Br)c3)n[nH]2)c1	none (no result: PK Bst)
COCC(=O)Nc1nc2n(n1)C(c1ccccc1Cl)CC(c1ccc(OC)cc1)N2 (centres undefined)	none
Cc1ccc(C)c(N(C)S(=O)(=O)c2cccc3nsnc23)c1	none
COc1ccc(-c2[nH]ncc2-c2ccc3c(c2)OCCO3)c(O)c1	none
Cc1csc(C(C#N)C(=O)c2cc3ccccc3o2)n1 (centres undefined)	Luciferase inh 13µM, PK Bst inconclusive
COc1cc(-c2ccc(=O)[nH]n2)ccc1OC(F)F	none (no result: PK Bst)
Cc1cc(=O)[nH]c(SCC(=O)N2CCC(C(N)=O)CC2)n1	none
O=c1c2c3c(sc2ncn1/N=C/c1ccco1)CCCC3	none (no result: PK Bst)
O=C(Nc1ccc(N2CCCC2)cc1)c1cccc(F)c1	Luciferase inh 3.2µM, PK Bst inconclusive
O=C(Nc1cccc(Cl)c1N1CCCC1)c1cc2ccccc2o1	none (no result: PK Bst)
COc1cc(OC)cc(-c2nnc(Nc3nc4c(F)cccc4s3)o2)c1	none
NC(=O)c1c(NC(=O)CN2CCOCC2)sc2c1CCC2	none
Clc1ccc(-n2ncc3c(NCCCn4ccnc4)ncnc32)cc1	PK Bst inconclusive
Cc1ccc(C)c(C(=O)n2cnnc2N)c1	none
Cc1[nH]c(=O)[nH]c(=O)c1S(=O)(=O)N1CCOCC1	none (no result: PK Bst)
NC(=O)c1cc(-c2ccccc2)nc(N2CCOCC2)n1	PK Bst 4
CN1CCc2c(sc(/N=C/c3cccs3)c2C(N)=O)C1	none
CCN(CC)CCC[C@H](C)Nc1c2ccc(Cl)cc2nc2ccc(OC)cc12	Luciferase inh 6.3µM! (no result: PK Bst)
NC(=O)c1cc(-c2ccccc2)nc(N2CCCCCC2)n1	none
COc1ccc(-c2nnc(SCC(=O)Nc3cc(C)on3)n2N)cc1OC	none
O=C(Nc1ccc(Cl)cn1)c1cc2ccccc2o1	Luciferase inh 7.9µM, PK Bst inconclusive
O=C(NCc1ccco1)c1csc2c1CCCCC2	none
CC(=O)Nc1cccc(NC(=O)CCCC(=O)O)c1	none (no result: PK Bst)
COc1ccc(-c2cc(-c3cc(F)ccc3O)[nH]n2)cc1OC	Luciferase inh 13µM, PK Bst 9.6
O=C(CCNS(=O)(=O)c1cccs1)NCc1ccco1	none
CCCCCCCCCCCCCCC[C@@H](O)[C@@H](N)CO	none (no result: PK Bst)
NC(=O)C1CCCN(S(=O)(=O)c2ccc(Br)cc2)C1 (centres undefined)	none
N#Cc1c(/N=C/c2cccs2)sc2c1CCC2	Luciferase inh 10µM, PK Bst inconclusive
O=C(NC1=NCCS1)c1cccs1	none
